Results on 30 compounds are retold here after PubChem BioAssay AID743269 (The Scripps Research Institute Molecular Screening Center, 2014).

Among all 370,000 compounds or so, about 2,400 (0.65%) were called active. The sample holds actives, similar compounds and a random draw of the others, so the mix is not that of the screen. Unmarked numbers belong to inactive results.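 Rule for the calls: active = inhibition above the screen-wide mean plus 3 SD (cut at about 13% in these data); inactive = the rest.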

The test relates to HIV-1 integrase (with human LEDGF/p75). Kind of test: blockers of LEDGF/p75-dependent integrase strand transfer – biochemical, TR-FRET, high throughput, primary screen (AID 743269).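 Note: signal is the Cy5 over europium emission ratio at 671 and 618 nm; 0% = plate median of compound wells.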 The following applies: TR-FRET IN-LEDGF/p75 DNA integration, Eu/Cy5; at 3.7 µM; hits give high values. Background: Time-resolved FRET reads energy transfer from a long-lived donor to a nearby acceptor.
By inhibition is commonly meant the relative decrease from the control value, in per cent. Consider `Cc1cc(N2CCNC[C@@H]2C)ccc1N1CC[C@H](O)C1`, for which the inhibition is 7.07%.
Under `Cc1c(C(=O)O)cccc1-n1c(C)cc(/C=C2\C(=O)NC(=O)N(c3ccc4c(c3)OCO4)C2=O)c1C` stands 15.4% (active); under `O=S(=O)(c1ccccc1)N1CCC2CCNC2C1` (stereo not given), 5.81%.
Consider `Cc1ccnc(-n2c(C)cc(/C=C3\C(=O)NC(=S)N(C)C3=O)c2C)c1`, for which the inhibition was 1.59%.
Under `CCC(C)NC1(c2ccccc2)CCCCC1` (stereo not given) stands 2.52%.
For the compound `CCOC(=O)c1c(N)n(Cc2ccccc2)c2nc3ccccc3nc12`, the inhibition is 32.8% (active).
As to `CS(=O)(=O)N1CCC2CCNC2C1` (stereo not given), the inhibition was -2.54%.
Next, `O=C1NC(=O)N(Cc2ccco2)C(=O)/C1=C\c1ccc(-c2ccc(F)cc2)o1`: 73.2% (active); `CCN(CC)C(=O)[C@@H]1C=C2c3cccc4[nH]c(Br)c(c34)C[C@H]2N(C)C1`: 1.36%; `Cc1cc(/C=C2/C(=O)NC(=O)N(Cc3ccco3)C2=O)c(C)n1-c1ccc(C(=O)O)cc1`: 86% (active).
Next, `Cc1cccc(-n2c(O)c(C=NC34CN5CN(CN(C5)C3)C4)c(=O)[nH]c2=O)c1`: -3.72%; `Brc1ccc2c(c1)CNCc1cnnn1-2`: 6.88%.
Next, `C[N+]12CN3CN(CN(C3)C1)C2`: -0.49%; `CCN1C(=O)C(=Cc2c(C)n(CC(=O)NCC3CCCO3)c3ccccc23)C(=O)N(CC)C1=S` (stereo not given): -2.24%; `COC(=O)C(O)(c1ccc(NC(=O)c2ccco2)c(OC)c1)C(F)(F)F` (stereo not given): -2.33%.
Take `COc1ccc2c(c1)[C@@]13CCCCC1[C@@H](C2)NCC3` (stereo not given in full): the inhibition is -1.92%.
As to `CCOc1cccc(=NC2CCCCC2)c2c(C)[nH]c(C)c12`, the inhibition is 36.3% (active).
As to `COc1ccc(N2C(=O)/C(=C/c3ccco3)C(=O)NC2=S)cc1`, the inhibition is 59.1% (active).
Turning to `Clc1ccc([C@@H]2CC3CCC2N3)cn1` (stereo not given in full), the inhibition was 4.15%.
For the compound `CCC(C)(O)C(=O)OC1C(=O)OC2CC3C(C)=CC(=O)C(O)C3(C)C3C4(O)OCC23C1C(C)C4O` (stereo not given), the inhibition was -3.3%.
Consider `Cc1cc(C=C2C(=O)NC(=O)NC2=O)c(C)n1-c1ccncc1`, for which the inhibition is 3.8%.
As for `COc1cc(OC)cc(C(=O)NCCN2CCC3(CC2)C(=O)NCN3c2ccccc2)c1`, the inhibition was 4.72%.
For `O=P(OC1=CCCCC1)(c1ccccc1)c1ccccc1`, the inhibition was 6.63%.
For `COc1cc(Cn2c(N)c(C(=O)NCc3ccco3)c3nc4ccccc4nc32)cc(OC)c1OC`, the inhibition is 1.57%.
Next, `CC(C)Nc1nc(Cl)nc(NC(C)C)n1`: -1.42%; `O=C(N/N=C/c1c(O)n(C2CC2)c(=S)[nH]c1=O)c1ccccc1`: -7.23%.
Under `CO[C@H]([C@H](C)/C=C/N(C)C=O)[C@@H](C)C(=O)CC[C@H](C)[C@H](O)[C@H](C)[C@H]1OC(=O)/C=C/C(C)=C/[C@H](O)[C@H](OC)C[C@@H]2C=CC[C@@H](C[C@H](OC)[C@@]3(CO3)[C@@H](OC)C[C@@H](OC)[C@@H]1C)O2` stands 0.17%.
Regarding `Cc1ccccc1CCC[C@@H](CC1CCCCC1)CN(C)C(=O)Oc1ccccc1`, the inhibition was -1.47%.
Regarding `CCOC(=O)c1cccc(C2=C(CNC(=O)c3ccncc3)[C@H]3CC[C@@H](C2)N3Cc2ccccc2)c1`, the inhibition is -5.73%.
Next, `COP(=O)(Sc1ccccc1)C(Cc1ccccc1)NC(=O)OCc1ccccc1` (stereo not given): 4.08%.
